Records with an inconclusive call do not appear. Where a call stands in place of a potency, no number is given. Calls of active or inactive are those of the source. Unless noted, calls come from the whole dose curve; as a rule, active = well fitted curve in the direction sought with a large enough effect in the repeat runs; inconclusive = weak or mixed curves; inactive = no such curve, though single readings can be large; an effect the other way counts as inactive or inconclusive.
Tests used:
[1] = A CellTox Green Cytotoxicity Assay to monitor cytotoxicity in HEK293 cells - 32 hour (AID 1224881); note: nearly all actives have a fitted effect of over 40% in size
Outline: (§1)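 Nonlytic real-time cytotoxicity: HEK293 + CellTox Green reagent plated, 5 h preincubation, pintool compound addition (23 nL in DMSO), 37 C for 40 h, fluorescence measured at successive time points.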

[2] = A CellTox Green Cytotoxicity Assay to monitor cytotoxicity in HepG2 cells - 0 hour (AID 1224882); note: nearly all actives have a fitted effect of over 35% in size
Outline: (§2)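 Read-out is fluorescence of a cyanine dye excluded from live cells that stains DNA of dead HepG2 cells, with signal proportional to cytotoxicity. Plates were read at 0, 8, 16, 24, 32 and 40 h after compound addition.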

[3] = A CellTox Green Cytotoxicity Assay to monitor cytotoxicity in HepG2 cells - 32 hour (AID 1224883); note: nearly all actives have a fitted effect of over 50% in size
Outline: as §2

[4] = A CellTox Green Cytotoxicity Assay to monitor cytotoxicity in HEK293 cells - 8 hour (AID 1224884); note: nearly all actives have a fitted effect of over 35% in size
Outline: as §1

[5] = qHTS RealTime-Glo MT Cell Viability Assay in HepG2 cells - 16 hour (AID 1224885); note: nearly all actives have a fitted effect of over 50% in size
Outline: (§3)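 Cell number in HepG2 cultures estimated from NanoLuc luminescence generated by metabolic reduction of a prosubstrate by living cells. The homogeneous, nonlytic format allowed repeated reads at 0, 8, 16, 24, 32 and 40 h of compound exposure.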

[6] = qHTS RealTime-Glo MT Cell Viability Assay in HEK293 cells - 24 hour (AID 1224886); note: nearly all actives have a fitted effect of over 50% in size; note: potency is the fitted concentration of half-maximal effect
Outline: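 Homogeneous bioluminescent viability format in HEK293 cells (600 cells/well). Following 5 h at 37 C/5% CO2, 23 nL compound was pintooled; the signal was measured repeatedly during 40 h incubation.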

[7] = qHTS RealTime-Glo MT Cell Viability Assay in HEK293 cells - 8 hour (AID 1224887); note: top concentration of the series differs between compounds; nearly all actives have a fitted effect of over 50% in size
Outline: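 Cells were seeded together with NanoLuc luciferase and a prosubstrate that viable cells reduce to a luciferase substrate. After a 5 h incubation at 37 C/5% CO2, compounds were added and luminescence was measured repeatedly during 40 h of treatment.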

[8] = A CellTox Green Cytotoxicity Assay to monitor cytotoxicity in HEK293 cells - 16 hour (AID 1224888); note: nearly all actives have a fitted effect of over 35% in size
Outline: as §1

[9] = qHTS RealTime-Glo MT Cell Viability Assay in HepG2 cells - 0 hour (AID 1224889); note: nearly all actives have a fitted effect of over 50% in size; note: potency is the fitted concentration of half-maximal effect
Outline: as §3

[10] = A CellTox Green Cytotoxicity Assay to monitor cytotoxicity in HepG2 cells - 8 hour (AID 1224890); note: nearly all actives have a fitted effect of over 45% in size
Outline: as §2

[11] = qHTS assay to identify small molecule antagonists of the estrogen receptor alpha (ER-alpha) signaling pathway using the BG1 cell line in the presence of 0.1 nM 17-beta-estradiol - cell viability counter screen (AID 1259241); note: nearly all actives have a fitted effect of over 40% in size
Outline: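 VM7Luc4E2 cells (endogenous full-length ER-alpha, 4xERE-luciferase), cultured 5 days in charcoal-stripped serum, exposed to compounds with 0.1 nM 17beta-estradiol (final) for 22 hr at 37C. Viability read in same wells as live-cell protease fluorescence after 30 min.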

[12] = qHTS assay to identify small molecule antagonists of the androgen receptor (AR) signaling pathway using the MDA cell line in the presence of 0.5 nM R1881 - cell viability counter screen (AID 1259242); note: nearly all actives have a fitted effect of over 45% in size
Outline: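 Counter screen for cytotoxicity run in the same wells as the AR antagonist reporter screen: MDA-kb2 cells were treated 16 hr with test compounds and 0.5 nM R1881, then live-cell protease activity was measured by fluorescence.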

[13] = qHTS assay to identify small molecule HDAC inhibitors (AID 1259364); note: top concentration of the series differs between compounds; nearly all actives have a fitted effect of over 45% in size
Outline: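 Luminescence from a cell-permeant luminogenic class I/II HDAC substrate reports endogenous deacetylase activity in intact HCT-116 cells treated with compounds for 2 h.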

[14] = qHTS assay to identify small molecule HDAC inhibitors - cell viability counter screen (AID 1259365)
Outline: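 Wild-type HCT-116 cells, 1,500/well, cultured overnight, then compound-treated 2 h at 37 C. Viability measured as ATP luminescence with CellTiter-Glo after 30 min at room temperature.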

[15] = qHTS assay to identify small molecule agonists of the sonic hedgehog signaling (Shh) pathway - cell viability counter screen (AID 1259366); note: nearly all actives have a fitted effect of over 50% in size; note: potency is the fitted concentration of half-maximal effect
Outline: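 NIH/3T3-derived Gli1-Luc reporter cells, 2,000 per well, received compound after 4 h and were treated about 23 h at 37C. Viability measured in the same wells by CellTiter-Fluor fluorescence after 1 h.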

[16] = qHTS assay to identify small molecule antagonists of the sonic hedgehog signaling (Shh) pathway - cell viability counter screen (AID 1259367); note: nearly all actives have a fitted effect of over 55% in size
Outline: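 Seed 3T3 Gli1-Luc cells at 2,000 per well; incubate 4 hr; add compound in DMSO, then conditioned medium; incubate at 37C with 5% CO2; add CellTiter-Fluor after 23 hr; read fluorescence 1 hr later.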

[17] = molecular target: Androgen receptor (Homo sapiens) (UniProt P10275); assay: qHTS assay to identify small molecule antagonists of the androgen receptor (AR) signaling pathway using the MDA cell line in the presence of 0.5 nM R1881 (AID 1259243); note: nearly all actives have a fitted effect of over 50% in size; note: potency is the fitted concentration of half-maximal effect
Sequence of Androgen receptor (Homo sapiens) (P10275 whole entry, looked up): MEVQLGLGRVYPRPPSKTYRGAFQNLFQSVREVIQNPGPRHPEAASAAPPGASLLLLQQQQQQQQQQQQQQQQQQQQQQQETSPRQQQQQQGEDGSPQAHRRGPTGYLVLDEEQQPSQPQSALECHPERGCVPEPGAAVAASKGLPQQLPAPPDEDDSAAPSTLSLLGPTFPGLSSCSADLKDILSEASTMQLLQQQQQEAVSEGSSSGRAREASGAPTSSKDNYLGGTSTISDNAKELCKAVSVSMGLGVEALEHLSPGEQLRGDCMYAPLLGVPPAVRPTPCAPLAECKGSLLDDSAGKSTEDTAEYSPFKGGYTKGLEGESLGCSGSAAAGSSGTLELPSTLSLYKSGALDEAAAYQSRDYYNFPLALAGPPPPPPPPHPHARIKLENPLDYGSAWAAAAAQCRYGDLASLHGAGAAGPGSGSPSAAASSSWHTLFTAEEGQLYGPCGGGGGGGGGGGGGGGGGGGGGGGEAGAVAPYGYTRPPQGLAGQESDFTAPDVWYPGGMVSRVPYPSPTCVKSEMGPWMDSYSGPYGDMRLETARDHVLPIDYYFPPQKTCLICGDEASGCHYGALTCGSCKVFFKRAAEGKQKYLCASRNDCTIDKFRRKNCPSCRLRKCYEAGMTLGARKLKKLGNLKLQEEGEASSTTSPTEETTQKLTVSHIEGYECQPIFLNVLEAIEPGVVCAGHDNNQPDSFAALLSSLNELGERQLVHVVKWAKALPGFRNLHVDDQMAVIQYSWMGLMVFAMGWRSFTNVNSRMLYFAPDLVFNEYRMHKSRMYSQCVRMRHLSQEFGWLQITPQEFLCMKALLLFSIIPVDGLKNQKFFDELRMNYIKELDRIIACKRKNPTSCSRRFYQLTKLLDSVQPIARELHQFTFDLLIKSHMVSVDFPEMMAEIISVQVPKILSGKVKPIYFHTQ
Outline: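 Luciferase luminescence is the read-out: compounds are tested for suppressing 0.5 nM R1881-driven MMTV reporter activity in MDA-kb2 cells after 16 hr at 37C.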

[18] = molecular target: Estrogen receptor (Homo sapiens) (UniProt P03372); assay: qHTS assay to identify small molecule antagonists of the estrogen receptor alpha (ER-alpha) signaling pathway using the BG1 cell line in the presence of 0.1 nM 17-beta-estradiol (AID 1259244); note: nearly all actives have a fitted effect of over 50% in size
Sequence of Estrogen receptor (Homo sapiens) (P03372 whole entry, looked up): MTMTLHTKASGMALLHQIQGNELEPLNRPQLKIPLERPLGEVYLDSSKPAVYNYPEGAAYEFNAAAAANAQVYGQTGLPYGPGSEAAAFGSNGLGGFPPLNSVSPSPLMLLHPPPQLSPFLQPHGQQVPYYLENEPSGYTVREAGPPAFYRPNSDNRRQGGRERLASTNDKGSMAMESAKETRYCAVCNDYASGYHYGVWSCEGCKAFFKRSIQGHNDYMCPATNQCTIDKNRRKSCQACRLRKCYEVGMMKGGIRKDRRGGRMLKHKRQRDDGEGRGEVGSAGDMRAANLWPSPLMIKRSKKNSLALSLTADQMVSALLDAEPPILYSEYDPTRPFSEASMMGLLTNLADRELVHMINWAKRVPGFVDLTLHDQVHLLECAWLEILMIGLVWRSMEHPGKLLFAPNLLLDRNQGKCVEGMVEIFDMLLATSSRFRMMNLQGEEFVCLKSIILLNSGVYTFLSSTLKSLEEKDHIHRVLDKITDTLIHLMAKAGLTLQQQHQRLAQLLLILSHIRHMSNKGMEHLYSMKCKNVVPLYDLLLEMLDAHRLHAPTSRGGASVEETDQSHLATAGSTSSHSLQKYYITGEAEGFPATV
Outline: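 Cells: VM7Luc4E2, endogenous ER-alpha, 4x ERE-luc stable. Pre-culture 5 d, phenol red-free, charcoal-stripped FBS. Plated 24 h, compound + E2 0.1 nM final, 22 h 37C/5% CO2. Readout ONE-Glo luminescence.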

[19] = qHTS assay to identify small molecule agonists of the sonic hedgehog signaling (Shh) pathway (AID 1259368; calls by dose curve;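 note: NIH/3T3-derived 3T3Gli1-Luc cells carrying a stable Gli1-driven firefly luciferase reporter; series mostly up to about 92 µM; nearly all actives have a fitted effect of over 15% in size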)
Outline: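 3T3Gli1-Luc (NIH/3T3 clone, stable Gli1-Luc); 4 hr pre-incubation, then cpd in DMSO 24 hr, 37 C/5% CO2; luciferase reagent 30 min RT; luminescence.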

[20] = qHTS assay to identify small molecule phospholipidosis (PLD) inducers (AID 1259344; active = well fitted curve in the direction sought with a large enough effect; an effect the other way counts as inactive or inconclusive)
Outline: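 Quantitative HTS in HepG2: compound plus LipidTOX Red dye for 24 h, paraformaldehyde fixation with Hoechst 33342, widefield high-content imaging; amiodarone as positive and DMSO as negative control.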

Structure (SMILES)	Potency [1]	outcome [2]	Potency [3]	Potency [4]	Potency [5]	Potency [6]	Potency [7]	Potency [8]	Potency [9]	Potency [10]	outcome [11]	outcome [12]	Potency [13]	outcome [14]	Potency [15]	Potency [16]	Potency [17]	Potency [18]	outcome [19]	outcome [20]
ClCCOCOCCCl	inactive	inactive	inactive	inactive	inactive	inactive	inactive	inactive	inactive	inactive	inactive	inactive	inactive	inactive	inactive	inactive				
CCC(=O)C(CCN(C)C)(c1ccccc1)c1ccccc1	inactive	inactive	inactive	inactive	inactive	inactive	inactive	inactive	inactive	inactive		inactive	inactive	inactive	inactive	inactive	inactive	inactive	inactive	
Nc1ccccc1Cl	inactive	inactive	inactive	inactive	inactive	inactive	inactive	inactive		inactive	inactive	inactive	inactive	inactive	inactive	inactive	inactive	inactive	inactive	
O=C1CN=C(c2ccccc2)c2cc([N+](=O)[O-])ccc2N1	inactive	inactive	inactive	inactive	inactive	inactive	inactive	inactive	inactive	inactive		inactive	inactive	inactive	inactive	inactive		inactive		inactive
COc1cccc(C(=O)NN(C(=O)c2cc(C)cc(C)c2)C(C)(C)C)c1C	inactive	inactive	inactive	inactive	inactive	inactive	inactive	inactive	inactive	inactive		inactive	inactive	inactive	13.7 µM (active)				inactive	
CNC(=O)Oc1cccc(C(C)C)c1	inactive	inactive	inactive	inactive	inactive	inactive	inactive	inactive	inactive			inactive	inactive	inactive	inactive	inactive			inactive	
C[C@]1(O)CC[C@H]2[C@@H]3CCC4=CC(=O)CC[C@]4(C)[C@@]3(F)[C@@H](O)C[C@@]21C	inactive	inactive	inactive	inactive	inactive	inactive	inactive	inactive	12.4 µM (active)	inactive	inactive	inactive	inactive	inactive	inactive	inactive			inactive	
CCCSC(=O)Cl	inactive	inactive	inactive	inactive	inactive	inactive	inactive	inactive		inactive		inactive	inactive	inactive	inactive	inactive		inactive	inactive	
CC(C=O)Cc1ccc2c(c1)OCO2 (stereo not drawn)	inactive	inactive	inactive	inactive	inactive	inactive	inactive	inactive	inactive	inactive	inactive	inactive	inactive	inactive	inactive	inactive				
ClCC(Cl)(Cl)Cl	inactive	inactive	inactive	inactive	inactive	inactive	inactive	inactive	inactive		inactive	inactive	inactive	inactive	inactive	inactive		inactive	inactive	
COc1cc(C[C@@H](C)N)c(OC)cc1C	inactive	inactive	inactive	inactive	inactive	inactive	inactive	inactive	inactive		inactive	inactive	inactive	inactive	inactive	inactive		inactive	inactive	
CCC1(c2ccccc2)C(=O)NC(=O)NC1=O	inactive	inactive	inactive	inactive	inactive	inactive	inactive	inactive	inactive	inactive		inactive	inactive	inactive	inactive	inactive		inactive	inactive	inactive
CCOC(=O)C(c1c(O)c2ccccc2oc1=O)c1c(O)c2ccccc2oc1=O	inactive	inactive	inactive	inactive	inactive	inactive	inactive	inactive		inactive	inactive	inactive	inactive	inactive			inactive	inactive	inactive	
OCCBr	inactive	inactive	inactive	inactive	inactive		inactive	inactive		inactive	inactive	inactive	inactive	inactive	inactive	inactive		inactive	inactive	
O=[N+]([O-])c1cccc2c([N+](=O)[O-])cccc12	inactive	inactive	inactive	inactive	inactive	49.2 µM (active)	inactive	inactive		inactive			inactive	inactive	inactive	inactive	61.4 µM (active)			
CC1CCCCC1NC(=O)Nc1ccccc1 (stereo not drawn)	inactive	inactive	inactive	inactive	inactive	inactive		inactive	inactive	inactive		inactive		inactive	inactive				inactive	
COC(=O)COc1ccc(Cl)cc1Cl	inactive	inactive	inactive	inactive	inactive		inactive	inactive	inactive	inactive	inactive	inactive	inactive	inactive	inactive	inactive			inactive	
CCC(Cl)[N+](=O)[O-] (stereo not drawn)	inactive	inactive	inactive	inactive	inactive	inactive	inactive		inactive	inactive	inactive	inactive	inactive	inactive	inactive	inactive		inactive	inactive	
Nc1cnn(-c2ccccc2)c(=O)c1Cl	inactive	inactive	inactive	inactive	inactive		inactive		inactive	inactive	inactive	inactive	inactive	inactive	inactive			inactive	inactive	
CCC(C)(C)c1cc(-n2nc3ccccc3n2)c(O)c(C(C)(C)CC)c1	inactive	inactive	inactive	inactive	inactive	24.9 µM (active)		inactive	inactive		inactive	inactive	inactive	inactive	inactive	inactive	39.2 µM (active)		inactive	
ClC(Cl)Br	inactive	inactive	inactive	inactive	inactive		inactive		inactive	inactive	inactive	inactive	inactive	inactive	inactive	inactive		inactive		
CCOC(=O)NC(=S)Nc1ccccc1NC(=S)NC(=O)OCC	inactive	inactive	inactive	inactive	inactive		inactive	inactive		inactive	inactive	inactive		inactive	inactive	inactive			inactive	
CCOC(=O)/C=C(C)/C=C/C[C@@H](C)CCCC(C)C	inactive	inactive	inactive	inactive	inactive	inactive	inactive			inactive	inactive	inactive	inactive	inactive	inactive			inactive	inactive	inactive
O=P(O)(Oc1ccccc1)Oc1ccccc1	inactive	inactive	inactive	inactive	inactive		inactive	inactive		inactive	inactive	inactive	inactive	inactive	inactive	inactive		inactive	inactive	
CC(C)COP(=O)(OCC(C)C)OCC(C)C	inactive	inactive	inactive	inactive	inactive		inactive	inactive	inactive	inactive		inactive	inactive	inactive	inactive	inactive			inactive	
C[C@@H]1CN(C2CCC(C#N)(c3ccc(F)cc3)CC2)CC[C@]1(C(=O)O)c1ccccc1 (stereo partly drawn)	inactive	inactive	inactive	inactive	inactive	inactive	inactive		inactive	inactive	inactive	inactive	inactive	inactive	inactive	inactive		inactive		inactive
COP(=S)(OC)Oc1c(Cl)cc(C)cc1Cl	inactive	inactive	inactive	inactive	inactive	inactive	inactive		inactive	inactive	inactive	inactive	inactive	inactive	inactive	inactive		inactive	inactive	
CNC(=O)O/N=C(\C)SC	inactive	inactive	inactive	inactive	inactive	inactive	inactive		inactive		inactive	inactive	inactive	inactive	inactive	inactive			inactive	
O=[N+]([O-])c1cccc2cccnc12	inactive	inactive	inactive	inactive	inactive	inactive	inactive		inactive			inactive	inactive	inactive	inactive	inactive		inactive	inactive	

Reference: PubChem BioAssay (Tox21)
